Results published in PubChem BioAssay (NCATS).
Inconclusive results are not listed. Entries that show only a call come without a potency. Values without a mark were called inactive. Active and inactive are the calls of the source. Calls follow the shape of the dose curve; as a rule, active = well fitted curve in the direction sought with a large enough effect; inconclusive = small, poorly fitted or top-dose-only effect, or another doubt; inactive = no such curve, though single readings can be large; an effect the other way counts as inactive or inconclusive.

Assays:
[1] = target: Aldehyde dehydrogenase, mitochondrial (Homo sapiens) (UniProt P05091); test: qHTS for Inhibitors of the Aldehyde Dehydrogenase Family (ALDH2) Primary screen (AID 2061308); also: nearly all actives have a fitted effect of over 55% in size
[2] = target: Retinaldehyde dehydrogenase 3 (Homo sapiens) (UniProt P47895); test: qHTS for Inhibitors of the Aldehyde Dehydrogenase Family (ALDH1A3) Primary screen (AID 2061315)

Compound | Potency [1] | Potency [2] | activity change, negative = inhibition [1] | activity change, negative = inhibition [2]
C=C(C(=O)O)[C@H]1C[C@]2(C)C(=O)CC[C@]23O[C@H]1C[C@@H]3C | inactive | inactive |  | 
Cc1ccc(NS(=O)(=O)c2ccc(C(=O)Nc3nc(-c4ccccc4)cs3)cc2)cc1 | inactive | inactive |  | 
Cc1cc(C)nc(NC(=S)N2CCN(c3ccc(Cl)c(C(F)(F)F)c3)CC2)c1 | inactive | inactive |  | 
COc1ccc2nc(-c3ccc(OC)c(OC)c3)sc2c1 | inactive | inactive |  | 
O=C(Cc1ccc(Cl)c(Cl)c1)Nc1ccc(S(=O)(=O)NCc2ccco2)cc1 | inactive | inactive |  | 
O=C(/C=C/c1ccccc1Cl)Nc1cccc([S+](=O)([O-])Nc2ccccc2F)c1 | inactive | inactive |  | 
Cc1ccc(Cl)cc1NC(=O)c1nc[nH]c1C(=O)Nc1nc2ccccc2[nH]1 | inactive | inactive |  | 
Cc1ccc(-c2cc(C(=O)N(C)c3ccccc3)c3ccccc3n2)cc1C | inactive | inactive |  | 
C[C@@H]1O[C@@H](O[C@H]2[C@H](OC(=O)[C@]34CCC(C)(C)C[C@H]3C3=CCC5[C@@]6(C)C[C@H](O)[C@H](O[C@@H]7O[C@H](CO)[C@@H](O)[C@H](O)[C@H]7O)[C@](CO)(C(=O)O)C6CC[C@@]5(C)[C@]3(C)C[C@H]4O)OC[C@H](O)[C@@H]2O)[C@H](O)[C@H](O)[C@H]1O[C@@H]1OC[C@@H](O)[C@H](O[C@@H]2OC[C@](O)(CO)[C@H]2O)[C@H]1O (stereo not given in full) |  |  | 7.32% [at 11.2 µM] | 18.8% [at 11.2 µM]
O=C(Nc1cccc(-c2nn3c(=O)cc(N4CCNCC4)nc3s2)c1)C1CCNCC1 | inactive | inactive |  | 
COc1ccc(O[C@@H]2O[C@H](CO)[C@H](O)[C@H](O)[C@H]2O)cc1 | inactive | inactive |  | 
COc1cccc(C2c3c(ncn(Cc4cccs4)c3=N)Oc3ccc4ccccc4c32)c1 (stereo not given) | inactive | inactive |  | 
COc1ccc(Nc2nc(-c3ccncc3)nc3ccccc23)cc1F | inactive | inactive |  | 
O=C(Nc1sc2c(c1-c1nc3ccccc3s1)CCNC2)C(F)F | inactive | inactive |  | 
Cc1ccc(S(=O)(=O)Nc2cnccc2C(=O)Nc2ccc(-c3nn[nH]n3)cc2)cc1 | inactive | inactive |  | 
O=c1[nH]c(CCl)nc2sc3c(c12)CCC3 | inactive | inactive |  | 
N#Cc1ccccc1CCc1nc2ncc(Br)cc2[nH]1 | inactive | inactive |  | 
CC(C)(C)[C@H](NC(=O)c1ccc(N)c(Cl)c1)C(=O)N1CCC[C@H]1C(=O)N[C@H](C#N)Cc1nn[nH]n1 | inactive | inactive |  | 

Compound | Potency [1] | Potency [2] | activity change, negative = inhibition [1] | activity change, negative = inhibition [2]
Cc1cc(C)nc(NC(=S)N2CCN(c3ncccc3C(F)(F)F)CC2)c1 | inactive | inactive |  | 
Nc1nc(N)c2c(OCC3CCN(Cc4ccccc4F)CC3)cccc2n1 | inactive | inactive |  | 
CC(=O)O[C@@]1(C)[C@@H]2CC(=C(C)C)C(=O)C[C@@]2(C)CC[C@H]1OC(=O)C1(C)OC1C (stereo not given in full) | inactive | inactive |  | 
c1ccc(CNCc2nnc(-c3cc4ccccc4[nH]3)o2)cc1 | inactive | inactive |  | 
O=C(O)c1cccc2c1C(=O)N(c1ccccc1)C2 | inactive | inactive |  | 
COc1cccc(C2c3c(ncn(-c4ccccc4Cl)c3=N)Oc3ccc4ccccc4c32)c1 (stereo not given) | inactive | inactive |  | 
COC(=O)c1ccc(O)c2ncc(N(C)C)cc12 | inactive | inactive |  | 
O=c1c2ccccc2nc2sc(Nc3ccc4c(c3)CNC4)nn12 | inactive | inactive |  | 
CCOc1ccccc1-c1nnc2n1N=C(c1cc(OC)cc(OC)c1)CS2 | inactive | inactive |  | 
CCOC(=O)C1CCN(C(=O)C(C)(C)NC(=O)Nc2ccc(C#N)cc2)CC1 | inactive | inactive |  | 
O=C(NCCc1nc2ccccc2n1CCOc1ccc(Cl)cc1)C1CCCCC1 | inactive | inactive |  | 
CCCc1ccc(-c2csc(NC(=O)c3ccncc3NS(=O)(=O)c3ccc(C)cc3)n2)cc1 | inactive | inactive |  | 
COc1cccc(NC(=S)N2CCN(c3cc(Cl)cc(Cl)c3)CC2)n1 | inactive | inactive |  | 
N#Cc1cc(-c2nc(Nc3ccc(F)c(F)c3)c3ccccc3n2)ccn1 | inactive | inactive |  | 
O=C(CNC(=O)c1ccc2cc[nH]c2c1)OC(C(=O)Nc1cc(C(F)(F)F)ccc1Cl)c1ccccc1 (stereo not given) | inactive | inactive |  | 
Cc1ccc(-c2cc(C(=O)NCc3ccc(S(N)(=O)=O)cc3)c3ccccc3n2)cc1C | inactive | inactive |  | 
Cc1cn([C@H]2C[C@H](N[S+](=O)([O-])Cc3cccc(Cl)c3)[C@@H](CO)O2)c(=O)[nH]c1=O | inactive | inactive |  | 
